Measured values taken from PubChem BioAssay.
“And” between values parts separate entries of the source, which are not always exact repeats. Equal values may be shown once.

Test: viability loss with induced miR-34 in A549 – imaging, A549 dox-inducible miR-34, nuclei and caspase counts, primary screen (AID 1347080); note: test concentration not given here
Settings: A549 miR-34 inducible, Hoechst nuclei count, 48 h; measured here: relative caspase fold change +Dox/-Dox

| SMILES | fold change |
| --- | --- |
| CNC1CC(c2ccc(Cl)c(Cl)c2)c2ccccc21 (stereo not given) | 1.45 |
| CCCCCN(C)CCC(O)(P(=O)(O)O)P(=O)(O)O | 0.937 and 1.66 |
| CNc1ccc2oc(C[C@@H]3OC4(CC[C@@H]3C)O[C@H](C(C)C(=O)c3ccc[nH]3)[C@H](C)C[C@H]4C)nc2c1C(=O)O (stereo not given in full) | 0.886 |
| CCC1(C)CC(=O)NC(=O)C1 | 1.33 and 1.2 |
| C[C@]12CC[C@@H](O)C[C@@H]1CC[C@@H]1[C@@H]2CC[C@]2(C)C(=O)CC[C@@H]12 | 1.48 |
| Oc1ccc2c3c1O[C@H]1c4oc5ccccc5c4C[C@@]4(O)[C@@H](C2)N(CC2CC2)CC[C@]314 | 0.462 |
| C[C@]12CC[C@H]3[C@@H](CC[C@]4(O)C[C@@H](O)CC[C@]34C=O)[C@@]1(O)CC[C@@H]2C1=CC(=O)OC1 | 0.794 |
| C[C@]12CCC(=O)CC1CCC1C2CC[C@@]2(C)C1CC[C@]2(C)O (stereo not given in full) | 1.8 |
| C[C@]12CCC(=O)C=C1CC[C@@H]1[C@@H]2C(=O)C[C@]2(C)C(=O)CC[C@@H]12 | 0.858 |
| CN1C[C@H](CO)C=C2c3cccc4[nH]cc(c34)C[C@H]21 | 1.6 |
| C[N+]1(C)C2CC[C@H]1CC(OC(=O)C(CO)c1ccccc1)C2 (stereo not given in full) | 1.32 |
| O=C1OCCN1N=Cc1ccc([N+](=O)[O-])o1 | 1.27 |
| CN1[C@@H]2CC[C@H]1CC(OC(=O)C1C=Nc3ccccc31)C2 (stereo not given in full) | 1.46 and 2.72 |
| C[C@]12CCC3[C@@H](CC[C@@H]4C[C@H](O)CC[C@]34C)[C@@H]1CCC2=O (stereo not given in full) | 1.16 |
| CCC1=C[C@@H]2CN3CCc4c([nH]c5ccccc45)[C@@](C(=O)OC)(C2)[C@@H]13 | 1.22 and 0.88 |
